Consider 25 compounds from PubChem BioAssay (NCATS).

A short description of assay [1]: Primary qHTS for small molecule stabilizers of the endoplasmic reticulum resident proteome: Secreted ER Calcium Modulated Protein (SERCaMP) assay (AID 1508630). In short, it runs like this:
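The SH-SY5Y reporter protocol was run at 3 concentrations up to 38.3 uM (primary) or 11 concentrations (follow-up): 16 h compound, 100 nM thapsigargin for 4 h, then extracellular luciferase luminescence.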

The nature of assay [2]: A High-Content qHTS Against Drug Library for the Identification of Small Molecules that Inhibit DYT1 Early Onset Primary Dystonia-Associated Cell Pathology (AID 1645839; calls by dose curve; also: potency is read from the fitted curve at half-maximal effect). In a few lines:
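Induced EGFP-delE TorsinA cells are imaged after 48 h of compound treatment. Punctate fusion-protein distribution gives the %pathology value, while nuclei counts flag toxicity. Wild-type EGFP-hTOR1A cells define the normal pattern.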
For orientation: Quantitative high-throughput screening tests each substance at several concentrations.

Assay [3] deals with Cytochrome P450 2D6 (Homo sapiens) (UniProt P10635). The assay can be described thus: Cytochrome P450 family 2 subfamily D member 6 (CYP2D6) small molecule antagonists: luciferase biochemical (cell-free) qHTS assay (AID 1645840; active = well fitted curve in the direction sought with a large enough effect in the repeat runs; an effect the other way counts as inactive or inconclusive; also: nearly all actives have a fitted effect of over 55% in size; also: potency is read from the fitted curve at half-maximal effect). In short, it runs like this: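 P450-Glo CYP2D6 system: proluciferin substrate converted by enzyme to luciferin, read by luminescence proportional to activity. Enzyme-substrate mix with compound 10 min at room temperature, then NADPH regeneration 1 h before detection reagent.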
Sequence of Cytochrome P450 2D6 (Homo sapiens) (P10635 whole entry, looked up): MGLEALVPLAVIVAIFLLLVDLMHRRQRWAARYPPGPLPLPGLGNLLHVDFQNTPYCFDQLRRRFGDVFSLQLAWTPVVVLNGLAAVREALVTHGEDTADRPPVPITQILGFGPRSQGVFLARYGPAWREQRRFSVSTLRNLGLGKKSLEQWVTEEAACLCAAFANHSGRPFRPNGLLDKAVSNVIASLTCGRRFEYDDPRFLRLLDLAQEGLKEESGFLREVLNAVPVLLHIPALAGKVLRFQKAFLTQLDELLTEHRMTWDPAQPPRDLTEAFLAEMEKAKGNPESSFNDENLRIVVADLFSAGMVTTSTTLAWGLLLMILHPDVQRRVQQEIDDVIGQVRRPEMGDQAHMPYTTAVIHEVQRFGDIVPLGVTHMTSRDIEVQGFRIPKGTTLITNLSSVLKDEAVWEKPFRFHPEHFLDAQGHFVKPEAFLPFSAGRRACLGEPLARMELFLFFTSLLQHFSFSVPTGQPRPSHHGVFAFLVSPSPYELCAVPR

The target of assay [4] is Cytochrome P450 2C9 (Homo sapiens) (UniProt P11712). Nature of the assay: Cytochrome P450 family 2 subfamily C member 9 (CYP2C9) small molecule antagonists: luciferase biochemical (cell-free) qHTS assay (AID 1645842; active = well fitted curve in the direction sought with a large enough effect in the repeat runs; an effect the other way counts as inactive or inconclusive; also: nearly all actives have a fitted effect of over 55% in size; also: potency is read from the fitted curve at half-maximal effect). In short, it runs like this: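 P450-Glo CYP2C9 system: proluciferin substrate with enzyme in mix containing 0.4% BSA, 10 min at room temperature, then NADPH regeneration solution added and incubated 1 h at 37C. Detection reagent stopped reaction; luminescence read after 20 min as RLU.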
Sequence of Cytochrome P450 2C9 (Homo sapiens) (P11712 whole entry, looked up): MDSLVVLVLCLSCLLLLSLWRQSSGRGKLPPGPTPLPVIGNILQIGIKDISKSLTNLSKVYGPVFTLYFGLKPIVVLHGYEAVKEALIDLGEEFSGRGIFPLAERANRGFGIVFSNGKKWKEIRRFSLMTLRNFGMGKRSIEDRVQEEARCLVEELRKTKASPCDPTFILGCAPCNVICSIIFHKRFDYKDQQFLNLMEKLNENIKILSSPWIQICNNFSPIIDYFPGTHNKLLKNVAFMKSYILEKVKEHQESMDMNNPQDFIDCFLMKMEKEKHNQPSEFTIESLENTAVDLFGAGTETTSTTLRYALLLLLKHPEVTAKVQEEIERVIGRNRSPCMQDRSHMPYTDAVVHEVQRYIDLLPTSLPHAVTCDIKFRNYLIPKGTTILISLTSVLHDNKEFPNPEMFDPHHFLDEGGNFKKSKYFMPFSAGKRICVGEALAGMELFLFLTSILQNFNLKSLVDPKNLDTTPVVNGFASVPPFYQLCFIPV

Assay [5] is described as follows: Primary qHTS for inhibitors of nuclear receptor binding SET domain protein 2 (NSD2) in an isogenic RCH-ACV NSD2 p.E1099K mutant (9B) (AID 1645876). Also: nearly all actives have a fitted effect of over 70% in size. Also: potency is read from the fitted curve at half-maximal effect.
Assay [6] in a line: Primary qHTS for inhibitors of nuclear receptor binding SET domain protein 2 (NSD2) in an RCH-ACV wild type WT cells (2C) (AID 1645877). Also: nearly all actives have a fitted effect of over 70% in size. Also: potency is read from the fitted curve at half-maximal effect.

Results filed as inconclusive are left out. Calls of active or inactive are those of the source. Unless noted, calls follow the shape of the dose curve; as a rule, active = well fitted curve in the direction sought with a large enough effect; inconclusive = small, poorly fitted or top-dose-only effect, or another doubt; inactive = no such curve, though single readings can be large; an effect the other way counts as inactive or inconclusive.

Take `Cc1cccc(C)c1NC(=O)c1ccc(N)cc1`: the Potency result in assay [1], in assay [2], in assay [3], in assay [4], in assay [5] and in assay [6] was “inactive” each time.
For `O=C1Nc2cc(Cl)ccc2Oc2ccccc21`, the Potency result in assay [1], in assay [2], in assay [3], in assay [4], in assay [5] and in assay [6] was “inactive” in each case.
Consider `Cc1ccc(C(C)OC(=O)C2(C)CCC(C(=O)O)C2(C)C)cc1` (stereo not given), for which the Potency result in assay [1], in assay [2], in assay [3], in assay [4], in assay [5] and in assay [6] was “inactive” in each case.
For the compound `CCOC(=O)C(=O)c1csc(NC=O)n1`, the Potency entry in assay [1], in assay [2], in assay [4], in assay [5] and in assay [6] was “inactive” throughout. Besides, the Potency in assay [3] was 19.5 µM (active).
With `CC(=O)c1cc2ccccc2s1`, the Potency result in assay [1], in assay [2], in assay [3], in assay [4], in assay [5] and in assay [6] was “inactive” throughout.
For the compound `Cc1ncc([N+](=O)[O-])n1C`, the Potency entry in assay [1], in assay [2], in assay [3], in assay [4], in assay [5] and in assay [6] was “inactive” throughout.
Turning to `CC(C)(C)c1ccc(C(=O)CCCCl)cc1`, the Potency entry in assay [1], in assay [2], in assay [3], in assay [4], in assay [5] and in assay [6] was “inactive” in each case.
For the compound `O=C(O)c1cn(C2CC2)c2cc(Cl)c(F)cc2c1=O`, the Potency entry in assay [1], in assay [2], in assay [3], in assay [4], in assay [5] and in assay [6] was “inactive” each time.
`CN1C(=O)CC(C)(c2ccccc2)C1=O` (stereo not given): the Potency entry in assay [1], in assay [2], in assay [3], in assay [4], in assay [5] and in assay [6] was “inactive” in each case.
For the compound `O=C(c1ccco1)N1CCNCC1`, the Potency result in assay [1], in assay [2], in assay [3], in assay [4], in assay [5] and in assay [6] was “inactive” throughout.
In the case of `COc1ccc2c(c1)CCCC2=O`, the Potency entry in assay [1], in assay [2], in assay [3], in assay [4], in assay [5] and in assay [6] was “inactive” each time.
Turning to `CCCc1c2oc(C(=O)O)cc(=O)c2cc2c(=O)cc(C(=O)O)n(CC)c12`, the Potency result in assay [1], in assay [2], in assay [3], in assay [4], in assay [5] and in assay [6] was “inactive” throughout.
In the case of `O=c1[nH]c2ccccc2c(=O)n1CCCl`, the Potency entry in assay [1], in assay [2], in assay [3], in assay [4], in assay [5] and in assay [6] was “inactive” in each case.
On to `CCCC(=O)O[C@]1(C(=O)CC)CC[C@H]2[C@@H]3CCC4=CC(=O)CC[C@]4(C)[C@H]3[C@@H](O)C[C@@]21C`, for which the Potency result in assay [1], in assay [2], in assay [5] and in assay [6] was “inactive” each time. Besides, the Potency was 12.3 µM (active) in assay [3] and 17.4 µM (active) in assay [4].
With `C[C@@H]1CCC[C@H](C)N1CCCC(O)(c1ccccc1)c1ccccn1` (stereo not given in full), the Potency entry in assay [1], in assay [2], in assay [4], in assay [5] and in assay [6] was “inactive” in each case. For the same compound, the Potency in assay [3] is 0.871 µM (active).
Regarding `CC(=O)O[C@H]1CC[C@@]2(C)C(=CC[C@@H]3[C@@H]2CC[C@]2(C)C(C(C)=O)=CC[C@@H]32)C1`, the Potency entry in assay [1], in assay [2], in assay [3], in assay [4], in assay [5] and in assay [6] was “inactive” throughout.
Take `CN1CCN(N)CC1`: the Potency entry in assay [1], in assay [2], in assay [3], in assay [4], in assay [5] and in assay [6] was “inactive” each time.
For the compound `C/C=C(/C(=C/C)c1ccc(OC(C)=O)cc1)c1ccc(OC(C)=O)cc1`, the Potency entry in assay [1] and in assay [3] was “inactive” each time. Also, the Potency in assay [2] was 8.91 µM (active); in assay [4] it was 17.4 µM (active); in assay [5], 5.31 µM (active); in assay [6], 3.76 µM (active).
As to `CCCCN(CCN(CCCC)C(=O)N1CCOCC1)C(=O)N1CCOCC1`, the Potency result in assay [1], in assay [2], in assay [3], in assay [4], in assay [5] and in assay [6] was “inactive” throughout.
Regarding `CCN(CC)C(=O)C1CN2CCc3cc(OC)c(OC)cc3C2CC1OC(C)=O` (stereo not given), the Potency entry in assay [1], in assay [2], in assay [3], in assay [4], in assay [5] and in assay [6] was “inactive” each time.
As to `Cc1nc([N+](=O)[O-])cn1-c1ccc([N+](=O)[O-])cc1`, the Potency entry in assay [1], in assay [2], in assay [3], in assay [4], in assay [5] and in assay [6] was “inactive” throughout.
Turning to `CC(C)(Oc1ccc(Cl)cc1)C(=O)OCCCOC(=O)C(C)(C)Oc1ccc(Cl)cc1`, the Potency result in assay [1], in assay [2], in assay [3], in assay [5] and in assay [6] was “inactive” in each case. Moreover, the Potency in assay [4] was 7.76 µM (active).
Turning to `O=C(O)[C@H](O)[C@@H](O)[C@H](O[C@@H]1O[C@H](CO)[C@H](O)[C@H](O)[C@H]1O)[C@H](O)CO`, the Potency entry in assay [1], in assay [2], in assay [3], in assay [4], in assay [5] and in assay [6] was “inactive” in each case.
As to `CC(C)NC(=O)c1ccc(C=O)cc1`, the Potency entry in assay [1], in assay [2], in assay [3], in assay [4], in assay [5] and in assay [6] was “inactive” each time.
In the case of `Nc1ccc2c(c1)CN1C(=O)c3ccccc3C1=N2`, the Potency result in assay [1] and in assay [2] was “inactive” throughout. The Potency in assay [3] was 1.69 µM (active); in assay [4], 4.25 µM (active); in assay [5], 7.31 µM (active); in assay [6] it was 8.2 µM (active).
